Measurements published in PubChem BioAssay (EPA / NIEHS).
Values joined by “and” are separate entries in the source; they are usually repeats but may differ in a detail not shown here. Equal values may be shown once. Records with an inconclusive call do not appear. Active and inactive are the calls of the source. The calls were made as follows: active = hit-call score of the fitted dose curve at least 0.9, where 1 is the maximum; inconclusive = response in the unintended direction; inactive = score below 0.9.

Legend:
[1] = biological target: chimpanzee Androgen Receptor (AR), AR (gene 747460) (UniProt O97775); assay: NVS_NR_cAR: NovaScreen (NVS) Nuclear Receptor Binding Assay for chimpanzee Androgen Receptor (AR) (AID 2283346);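 also: radioligand displacement from AR measured by scintillation counting in a cell-free assay; a loss of bound radioligand signal versus DMSO counts as binding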
Chain of chimpanzee Androgen Receptor (AR), AR (gene 747460) (O97775 whole entry, looked up): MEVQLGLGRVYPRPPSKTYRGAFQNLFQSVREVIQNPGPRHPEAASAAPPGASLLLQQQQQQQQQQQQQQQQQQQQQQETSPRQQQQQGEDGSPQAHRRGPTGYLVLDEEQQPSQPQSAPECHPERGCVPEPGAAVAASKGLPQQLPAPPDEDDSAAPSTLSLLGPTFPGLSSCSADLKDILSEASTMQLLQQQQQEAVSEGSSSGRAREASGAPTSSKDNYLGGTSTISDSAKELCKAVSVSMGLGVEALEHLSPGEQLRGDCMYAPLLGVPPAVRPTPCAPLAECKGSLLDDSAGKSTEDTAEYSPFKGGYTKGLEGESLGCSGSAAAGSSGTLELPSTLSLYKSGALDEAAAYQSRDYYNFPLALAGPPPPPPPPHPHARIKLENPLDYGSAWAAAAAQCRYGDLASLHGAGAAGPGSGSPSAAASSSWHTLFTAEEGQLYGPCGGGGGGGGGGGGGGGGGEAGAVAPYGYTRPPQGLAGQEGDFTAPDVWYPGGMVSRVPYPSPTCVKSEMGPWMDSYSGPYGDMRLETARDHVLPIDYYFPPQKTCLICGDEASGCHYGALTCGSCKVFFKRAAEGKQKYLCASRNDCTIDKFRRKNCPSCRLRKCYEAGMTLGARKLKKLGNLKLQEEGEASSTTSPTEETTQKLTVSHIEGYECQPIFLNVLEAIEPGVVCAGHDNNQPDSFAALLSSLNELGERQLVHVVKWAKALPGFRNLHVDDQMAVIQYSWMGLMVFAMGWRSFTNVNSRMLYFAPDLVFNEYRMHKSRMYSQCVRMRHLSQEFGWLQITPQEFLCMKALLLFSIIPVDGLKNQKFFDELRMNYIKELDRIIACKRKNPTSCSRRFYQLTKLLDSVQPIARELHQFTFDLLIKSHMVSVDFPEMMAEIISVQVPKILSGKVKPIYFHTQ
How it was run: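 Cell-free competition binding with insect-cell (Sf9/Sf21) extracted chimpanzee AR; scintillation signal from lysate at 72 h. Screened in duplicate at 25 uM, then concentration-response for actives; fitting relative to DMSO.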

[2] = biological target: Estrogen receptor (Homo sapiens) (UniProt P03372); assay: OT_ER_ERaERa_1440: Odyssey Thera (OT) 24-hour HEK293T Protein-Complementation Assay for Estrogen Receptor-alpha/-alpha Homodimer (AID 2283349);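 also: hits raise fluorescence above DMSO for agonists and antagonists alike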
Chain of Estrogen receptor (Homo sapiens) (P03372 whole entry, looked up, the tested form may be a part): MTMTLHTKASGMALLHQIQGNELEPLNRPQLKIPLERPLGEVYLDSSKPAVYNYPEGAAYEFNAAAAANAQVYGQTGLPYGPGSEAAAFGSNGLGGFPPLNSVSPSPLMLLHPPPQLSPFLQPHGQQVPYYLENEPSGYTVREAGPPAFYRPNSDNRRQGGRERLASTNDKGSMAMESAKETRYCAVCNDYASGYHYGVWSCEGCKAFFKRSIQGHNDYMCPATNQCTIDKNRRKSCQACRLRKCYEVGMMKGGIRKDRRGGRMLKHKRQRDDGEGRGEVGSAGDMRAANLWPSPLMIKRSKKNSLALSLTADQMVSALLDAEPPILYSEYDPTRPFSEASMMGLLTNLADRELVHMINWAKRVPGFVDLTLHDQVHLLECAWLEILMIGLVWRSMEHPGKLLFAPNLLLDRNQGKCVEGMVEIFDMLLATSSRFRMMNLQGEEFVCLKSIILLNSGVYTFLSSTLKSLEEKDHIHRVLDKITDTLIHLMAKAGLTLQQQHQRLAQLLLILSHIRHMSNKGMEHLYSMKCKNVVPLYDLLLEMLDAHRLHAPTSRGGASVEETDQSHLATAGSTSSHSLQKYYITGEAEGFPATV
How it was run: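 HEK293T, stable ERα LBD (aa 310-547) homodimer PCA; 24 h compound exposure; mean fluorescence intensity (nuclear for agonists, nuclear plus cytoplasmic for antagonists) vs vehicle; positive fitting direction, DMSO baseline.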

[3] = biological target: Estrogen receptor (Homo sapiens) (UniProt P03372); assay: OT_ER_ERaERa_0480: Odyssey Thera (OT) 8-hour HEK293T Protein-Complementation Assay for Estrogen Receptor-alpha/-alpha Homodimer (AID 2283351);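 also: rise in fluorescence from reassembled reporter fragments on ERα LBD homodimer in nucleus or whole cell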
How it was run: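 HEK293T cells stably expressing a PCA pair of ER alpha LBD (residues 310-547) were dosed for 8 hours. The gain in fluorescence intensity, nuclear for agonists and whole-cell for antagonists, was measured by laser scanning cytometry against DMSO vehicle.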

[4] = biological target: human Peripheral-type Benzodiazepine Receptor (PBR), TSPO (gene 706) (UniProt P30536); assay: NVS_MP_hPBR: NovaScreen (NVS) Membrane Protein Assay for human Peripheral-type Benzodiazepine Receptor (PBR) (AID 2283331);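 also: hits reduce radioligand binding relative to DMSO baseline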
Chain of human Peripheral-type Benzodiazepine Receptor (PBR), TSPO (gene 706) (P30536 whole entry, looked up): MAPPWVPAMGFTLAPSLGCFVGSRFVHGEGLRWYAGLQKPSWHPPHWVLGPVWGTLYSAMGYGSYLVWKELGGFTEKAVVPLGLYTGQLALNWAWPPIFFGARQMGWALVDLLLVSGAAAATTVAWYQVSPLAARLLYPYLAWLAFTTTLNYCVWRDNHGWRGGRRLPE
How it was run: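 Cell-free binding to human colonic membrane preparations measured by filter-based scintillation counting after 1 h. Compounds first run at 25 uM in duplicate, then concentration series for actives; signal loss against DMSO baseline.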

[5] = biological target: Estrogen receptor (Homo sapiens) + Estrogen receptor beta (Homo sapiens) (UniProt P03372+Q92731); assay: OT_ER_ERaERb_0480: Odyssey Thera (OT) 8-hour HEK293T Protein-Complementation Assay for Estrogen Receptor-alpha/-beta Heterodimer (AID 2283352)
Chain of Estrogen receptor (Homo sapiens) + Estrogen receptor beta (Homo sapiens) (P03372 whole entry, looked up, the tested form may be a part): as the sequence (P03372 whole entry, looked up, the tested form may be a part) above
Chain of Estrogen receptor (Homo sapiens) + Estrogen receptor beta (Homo sapiens) (Q92731 whole entry, looked up, the tested form may be a part): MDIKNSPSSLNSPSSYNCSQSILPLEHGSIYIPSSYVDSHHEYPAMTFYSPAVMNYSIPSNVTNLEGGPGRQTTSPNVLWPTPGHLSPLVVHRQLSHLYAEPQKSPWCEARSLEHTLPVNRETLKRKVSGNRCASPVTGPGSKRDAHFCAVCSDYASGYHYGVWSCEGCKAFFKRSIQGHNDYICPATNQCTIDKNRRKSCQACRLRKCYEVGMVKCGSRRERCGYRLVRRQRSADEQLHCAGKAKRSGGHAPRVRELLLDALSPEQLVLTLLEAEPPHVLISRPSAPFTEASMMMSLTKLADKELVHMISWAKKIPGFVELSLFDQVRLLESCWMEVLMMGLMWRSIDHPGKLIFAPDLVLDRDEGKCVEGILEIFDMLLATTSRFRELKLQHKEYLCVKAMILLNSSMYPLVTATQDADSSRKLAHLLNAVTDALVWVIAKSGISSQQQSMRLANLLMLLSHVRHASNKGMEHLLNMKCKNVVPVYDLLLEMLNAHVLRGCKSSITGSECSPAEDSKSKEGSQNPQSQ
How it was run: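 HEK293T cells expressing ER-alpha/ER-beta LBD fusions to complementary reporter fragments were dosed with compound for 8 hours. Heterodimer formation was read as increased nuclear (agonist) or nuclear plus cytoplasmic (antagonist) mean fluorescence intensity versus DMSO vehicle.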

[6] = NVS_IC_rCaBTZCHL: NovaScreen (NVS) Ion Channel Assay for Calcium Channel, Type L, Benzothiazepine Site (CaBTZCHL) (AID 2283337)
How it was run: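 Rat cortical membrane preparation incubated 1.5 h with compound and benzothiazepine-site radioligand; loss of filter-bound counts versus DMSO marks displacement. Initial duplicate testing at 25 uM, actives followed up in concentration series.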

[7] = biological target: Androgen Receptor/SRC-1 Co-activator, AR (gene 367) (UniProt P10275); assay: OT_AR_ARSRC1_0960: Odyssey Thera (OT) 16-hour HEK293T Protein-Complementation Assay for Androgen Receptor/SRC-1 Co-activator (AID 2283353);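 also: actives raise the signal above DMSO so potency reflects increased AR and SRC-1 complex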
Chain of Androgen Receptor/SRC-1 Co-activator, AR (gene 367) (P10275 whole entry, looked up, the tested form may be a part): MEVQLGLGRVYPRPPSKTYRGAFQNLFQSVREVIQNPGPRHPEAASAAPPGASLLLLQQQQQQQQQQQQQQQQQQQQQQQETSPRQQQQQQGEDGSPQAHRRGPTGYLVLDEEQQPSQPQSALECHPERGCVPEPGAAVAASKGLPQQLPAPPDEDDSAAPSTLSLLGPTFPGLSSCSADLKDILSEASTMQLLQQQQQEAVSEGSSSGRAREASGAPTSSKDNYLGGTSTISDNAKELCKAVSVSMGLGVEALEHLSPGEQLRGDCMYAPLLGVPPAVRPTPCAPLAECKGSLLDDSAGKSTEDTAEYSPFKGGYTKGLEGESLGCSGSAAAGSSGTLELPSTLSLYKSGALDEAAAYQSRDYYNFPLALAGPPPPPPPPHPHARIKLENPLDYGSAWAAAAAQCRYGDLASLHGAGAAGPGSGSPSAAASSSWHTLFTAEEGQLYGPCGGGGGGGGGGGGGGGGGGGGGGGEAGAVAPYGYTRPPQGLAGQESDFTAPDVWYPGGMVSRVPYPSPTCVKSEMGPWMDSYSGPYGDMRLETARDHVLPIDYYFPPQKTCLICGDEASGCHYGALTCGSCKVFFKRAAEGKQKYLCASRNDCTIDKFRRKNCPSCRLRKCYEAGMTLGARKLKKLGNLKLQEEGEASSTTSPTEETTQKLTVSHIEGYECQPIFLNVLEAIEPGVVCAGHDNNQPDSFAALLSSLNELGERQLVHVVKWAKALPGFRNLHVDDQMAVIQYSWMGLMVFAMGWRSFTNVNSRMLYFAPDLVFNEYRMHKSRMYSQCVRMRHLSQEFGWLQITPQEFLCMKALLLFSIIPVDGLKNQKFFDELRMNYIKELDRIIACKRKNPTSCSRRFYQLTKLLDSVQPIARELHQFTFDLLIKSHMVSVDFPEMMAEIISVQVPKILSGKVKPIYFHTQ
Experimental: OT_AR_ARSRC1_0960 is a cell-based, single-readout assay that uses HEK293T, a human kidney cell line, with measurements taken at 16 hours after chemical dosing in a 384-well plate.OT_AR_ARSRC1_0960 is one of one assay component(s) measured or calculated from the OT_AR_ARSRC1_0960 assay. It is designed to make measurements of protein fragment complementation, a form of binding reporter, as detected with fluorescence intensity signals by Protein-fragment Complementation technology.Data from the assay component OT_AR_ARSRC1_0960 was analyzed into 1 assay endpoint. This assay endpoint, OT_AR_ARSRC1_0960, was analyzed in the positive analysis fitting direction relative to DMSO as the negative control and baseline of activity. Using a type of binding reporter, measures of receptor for gain-of-signal activity can be used to understand the binding at the pathway-level as they relate to the gene AR. Furthermore, this assay endpoint can be referred to as a primary readout, because the performed assay has only produced 1 assay endpoint. To generalize the intended target to other relatable targets, this assay endpoint is annotated to the nuclear receptor intended target family, where the subfamily is steroidal.
Protein-fragment complementation assay, or PCA, is a method for the identification and quantification of protein-protein interactions. In the PCA, the proteins of interest ("bait" and "prey") are each covalently linked to fragments of a third protein (e.g. DHFR, which acts as a "reporter"). Interaction between the bait and the prey proteins brings the fragments of the reporter protein in close proximity to allow them to form a functional reporter protein whose activity can be measured. The OT AR / SRC-1 assay assessed androgen receptor chemical interactions using a rapidly maturing, intensely fluorescent mutant of YFP known as Venus, rationally dissected into two separate fragments. […] Fusion constructs were transfected into HEK293T cells with a (Gly4Ser)2 linker between the AR/SRC-1 and YFP fragment genes to facilitate complementation when interacting proteins bring fragments into close proximity. The construct is stably expressed in HEK293T cells. […] Images were acquired on an Evotec Opera at 2 wavelengths (488 and 635nm), and the ratio of fluorescence in the nucleus relative to fluorescence in the cytoplasm (N/C Ratio) in the 488nm channel was calculated for a minimum of 400 cells per image. Both agonists and antagonists of the AR receptor induce nuclear translocation to varying degrees. […] The OT AR/SRC-1 assay was also run for 16 hours (see description for OT_AR_ARSRC1_0960).

[8] = biological target: Androgen Receptor/SRC-1 Co-activator, AR (gene 367) (UniProt P10275); assay: OT_AR_ARSRC1_0480: Odyssey Thera (OT) 8-hour HEK293T Protein-Complementation Assay for Androgen Receptor/SRC-1 Co-activator (AID 2283354);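 also: hits raise the complementation signal above DMSO so AC50 marks enhancers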
How it was run: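 Reconstituted split-Venus YFP signal from AR–SRC-1 interaction, read by imaging 8 h post-dose in stable HEK293T lines. The 488 nm nucleus-to-cytoplasm ratio (≥400 cells/image) was fitted upward against DMSO.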

[9] = biological target: rat Peripheral-type Benzodiazepine Receptor (PBR), Tspo (gene 24230) (UniProt P16257); assay: NVS_MP_rPBR: NovaScreen (NVS) Membrane Protein Assay for rat Peripheral-type Benzodiazepine Receptor (PBR) (AID 2283335)
Chain of rat Peripheral-type Benzodiazepine Receptor (PBR), Tspo (gene 24230) (P16257 whole entry, looked up): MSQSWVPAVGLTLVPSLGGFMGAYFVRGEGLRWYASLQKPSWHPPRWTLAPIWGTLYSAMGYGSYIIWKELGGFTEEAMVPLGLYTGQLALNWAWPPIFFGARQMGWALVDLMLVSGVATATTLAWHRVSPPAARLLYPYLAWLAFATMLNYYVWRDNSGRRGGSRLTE
How it was run: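 Competitive displacement of specific radioligand from rat kidney membrane PBR, read by filtration and scintillation after 1 h. Compounds first tested at 25 uM in duplicate, then in concentration series; signal loss relative to DMSO.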

[10] = biological target: Estrogen receptor (Homo sapiens) (UniProt P03372); assay: NVS_NR_hER: NovaScreen (NVS) Nuclear Receptor Binding Assay for human Estrogen Receptor (ER) (AID 2283348)
How it was run: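 Cell-free MCF7-derived ER preparation, specific radioligand displaced by test compound, read by scintillation counting 18 h post-dosing. Duplicate single-point 25 uM screen, then concentration-response confirmation; DMSO baseline.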

Compound: CN(C)c1ccc(N=Nc2ccccc2C(=O)O)cc1
- outcome [1]: inactive
- outcome [2]: inactive
- outcome [3]: inactive

Compound: CCCCCCCCCCCCCCCC[N+](C)(C)CC
- AC50 [4]: 35.8 µM (active)

Compound: CC/C=C\C/C=C\C/C=C\CCCCCCCC(=O)O
- AC50 [4]: 11.6 µM (active)
- outcome [2]: inactive
- outcome [3]: inactive
- outcome [5]: inactive

Compound: CCO[Si](CCCN=C=O)(OCC)OCC
- outcome [6]: inactive

Compound: CCO[Si](C)(OCC)OCC
- outcome [2]: inactive
- outcome [3]: inactive

Compound: O=C(OCC1CCC2OC2C1)C1CCC2OC2C1 (stereo unspecified)
- outcome [2]: inactive
- AC50 [3]: 12.1 µM (active)

Compound: CCOc1nc(F)cc2nc(S(=O)(=O)Nc3c(Cl)cccc3C(=O)OC)nn12
- AC50 [4]: 1.63 µM (active)

Compound: Oc1ccc(Cl)cc1Cc1cc(Cl)ccc1O
- AC50 [1]: 16.2 µM (active)
- AC50 [2]: 11.9 µM (active)
- outcome [3]: inactive
- AC50 [5]: 11.9 µM (active)
- AC50 [7]: 29.6 µM (active)
- AC50 [8]: 55.5 µM (active)

Compound: COC(=O)c1c(C)cc(O)c(C)c1O
- AC50 [1]: 13.6 µM (active)
- outcome [2]: inactive
- outcome [3]: inactive
- AC50 [5]: 50.4 µM (active)

Compound: OC1CCCCCCCCCCC1
- outcome [1]: inactive
- outcome [2]: inactive
- outcome [3]: inactive

Compound: Cc1ccc(C(C)(C)C)cc1
- outcome [2]: inactive
- outcome [3]: inactive

Compound: CN(C)c1ccc(C(=N)c2ccc(N(C)C)cc2)cc1
- AC50 [4]: 2.62 µM (active)
- AC50 [9]: 11.6 µM (active)
- AC50 [2]: 33.4 µM (active)
- AC50 [3]: 59.1 µM (active)
- outcome [5]: inactive

Compound: CC(C)c1ccc2c(C(C)C)cc(C(C)C)c(S(=O)(=O)O)c2c1
- outcome [9]: inactive
- outcome [2]: inactive
- outcome [3]: inactive
- outcome [7]: inactive
- outcome [8]: inactive

Compound: CC(=O)NS(=O)(=O)c1ccc(N)cc1
- outcome [10]: inactive

Compound: C/C=C\C/C=C/CCCCCCCCOC(C)=O
- AC50 [4]: 16.3 µM (active)
- AC50 [9]: 17.2 µM (active)

Compound: Cc1cc(C)c(C)cc1C
- outcome [2]: inactive
- outcome [3]: inactive

Compound: CCCCCCCCCCCCCOP(=O)(O)O
- AC50 [4]: 18.4 µM (active)
- outcome [10]: inactive
- outcome [2]: inactive
- outcome [3]: inactive
- outcome [5]: inactive

Compound: CCCCCCC1(C)CCC(=O)O1 (stereo unspecified)
- outcome [2]: inactive
- outcome [3]: inactive

Compound: C#CC1(O)CC[C@H]2[C@@H]3CCC4=CCCC[C@@H]4[C@H]3CC[C@@]21C (stereo partly specified)
- outcome [1]: inactive

Compound: CCCCCCCCCCOS(=O)(=O)O
- outcome [2]: inactive
- outcome [3]: inactive

Compound: C1=Cc2ccccc2C1
- AC50 [4]: 15.2 µM (active)
- outcome [2]: inactive
- outcome [3]: inactive

Compound: Cc1ccc(N/N=c2\c(=O)cc/c(=N/Nc3ccc(S(=O)(=O)O)cc3)c2=O)c(C)c1
- AC50 [4]: 7.15 µM (active)
- AC50 [9]: 5.26 µM (active)
- AC50 [1]: 25 µM (active)
- outcome [2]: inactive
- outcome [3]: inactive
- outcome [5]: inactive

Compound: CCCOC(=O)CCCCC(=O)OCCC
- outcome [1]: inactive

Compound: c1ccc2c(c1)ccc1cc3c(ccc4ccccc43)cc12
- outcome [1]: inactive
- outcome [2]: inactive
- outcome [3]: inactive

Compound: CCCCCc1ccc(Cl)cc1
- outcome [2]: inactive
- outcome [3]: inactive

Compound: CCN(CCC#N)c1ccc(N=Nc2c(Cl)cc([N+](=O)[O-])cc2Cl)cc1
- AC50 [1]: 16.1 µM (active)
- outcome [2]: inactive
- outcome [3]: inactive

Compound: C=C[Si](C)(C)O[Si](C)(C)C=C
- outcome [2]: inactive
- outcome [3]: inactive

Compound: CCCCCCCC/C=C\CCCCCCCC(=O)OCCO
- outcome [2]: inactive
- outcome [3]: inactive

Compound: Cc1cccc(N(C)C(=S)Oc2ccc3ccccc3c2)c1
- outcome [10]: inactive

Compound: O=c1cc(-c2ccccc2)oc2ccccc12
- AC50 [4]: 12.6 µM (active)
- AC50 [9]: 3.68 µM (active)
- outcome [2]: inactive
- outcome [3]: inactive
- outcome [5]: inactive
- outcome [7]: inactive
- outcome [8]: inactive

Compound: CCCCC/C=C\C/C=C\CCCCCCCC(=O)OC
- AC50 [4]: 8.31 µM (active) and 6.11 µM (active)
- AC50 [9]: 9.68 µM (active) and 8.87 µM (active)
- AC50 [1]: 4.2 µM (active) and 11.5 µM (active)
- outcome [2]: inactive
- outcome [3]: inactive
- outcome [5]: inactive

Compound: O=S(=O)(O)c1ccccc1C=Cc1ccc(-c2ccc(C=Cc3ccccc3S(=O)(=O)O)cc2)cc1
- AC50 [4]: 0.6 µM (active)
- AC50 [9]: 2.43 µM (active)
- outcome [3]: inactive
- outcome [5]: inactive

Compound: CCCCCCCC[N+](C)(CCCCCCCC)CCCCCCCC
- AC50 [4]: 3.77 µM (active)
- outcome [2]: inactive
- outcome [3]: inactive
- outcome [5]: inactive

Compound: Cc1cccc(N)n1
- outcome [10]: inactive

Compound: O=C(O)CCCCCCCCCC(=O)O
- outcome [10]: inactive

Compound: C1CN(SSN2CCOCC2)CCO1
- outcome [2]: inactive
- outcome [3]: inactive

Compound: [Cl][Bi]([Cl])([c]1ccccc1)([c]1ccccc1)[c]1ccccc1
- outcome [10]: inactive

Compound: CCOC(=O)CC
- outcome [2]: inactive

Compound: O=C(Nc1ccccc1SSc1ccccc1NC(=O)c1ccccc1)c1ccccc1
- AC50 [4]: 6.22 µM (active)
- outcome [9]: inactive

Compound: CC(=O)OC(C)C
- outcome [2]: inactive
- outcome [3]: inactive

Compound: CC=C1CC2C=CC1C2 (stereo unspecified)
- outcome [2]: inactive
- outcome [3]: inactive
- outcome [5]: inactive
